Screening data (PubChem BioAssay)
HCMV antiviral: qHTS Assay for inhibitors of the human cytomegalovirus (HCMV); activity change, negative = inhibition, % at 57.5 µM; hit rate 4.5% among 410,000; HFF cells, HCMV-luciferase reporter, 72 h; stronger effect = lower value; in the data active = activity change below about -60%; inconclusive = no clear call, values can overlap the other calls; inactive = above about -39%
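Cell-based, HFFs, 1000 cells/well, 16 h 37C; cpds in DMSO + HCMV-luc, MOI 1 PFU/cell; 72 h 37C; OneGlo luminescence after 5 min RT; norm. to buffer vs Salinomycin 10uM.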
FBPA Giardia inh: qHTS Assay for Inhibitors of Fructose-1,6-bisphosphate Aldolase from Giardia Lamblia; purified Giardia FBPA; Potency, µM (series often up to 59.6 µM), most hits filed as inhibitors; hit rate 0.71% among 290,000; AID 2451, 2010; also: nearly all actives have a fitted effect of over 55% in size
Target sequence (A8B2U2 whole entry, looked up): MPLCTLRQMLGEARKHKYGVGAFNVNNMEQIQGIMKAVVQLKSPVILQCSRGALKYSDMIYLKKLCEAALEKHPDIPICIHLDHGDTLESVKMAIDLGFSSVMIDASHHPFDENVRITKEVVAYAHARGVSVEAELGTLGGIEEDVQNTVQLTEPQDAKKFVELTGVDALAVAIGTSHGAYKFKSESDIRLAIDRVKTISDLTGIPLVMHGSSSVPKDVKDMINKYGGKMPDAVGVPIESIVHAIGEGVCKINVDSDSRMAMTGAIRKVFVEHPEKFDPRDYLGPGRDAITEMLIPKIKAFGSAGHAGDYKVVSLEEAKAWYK
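Giardia FBPA (40 nM reagent) was preincubated 10 min at RT with compound (up to 57.5 uM final), then substrate plus GAPDH/TPI/NAD/arsenate coupling system with diaphorase/resazurin was added; resorufin fluorescence (525/598 nm) was read after 20 min.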
TbPYK inhibitor: qHTS of Trypanosoma Brucei Inhibitors; Potency, µM (highest dose often 76.8 µM), hits mostly inhibitors; AID 624173, 2012; pyruvate kinase (Trypanosoma brucei), Q57TT1; TbPYK enzyme, Kinase-Glo Plus ATP luminescence, 45 min; hit rate 0.12% among 410,000; also: nearly all actives have a fitted effect of over 50% in size
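Activity of T. brucei pyruvate kinase was followed by Kinase-Glo Plus luminescence after the enzyme reacted 45 min at room temperature with 130 uM ADP (final) and substrate. Test compounds were added before ADP at multiple concentrations.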
RE007 growth inh: qHTS Assay for Inhibitors of the HIV-1 protein Vpr; S. pombe RE007 Vpr strain, BacTiter-Glo ATP luminescence, 24 h; Potency, µM (doses to about 92.2 µM), most hits filed as inhibitors; hit rate 0.21% among 360,000; active = well fitted falling curve with a large enough effect; inconclusive = small, poorly fitted or top-dose-only effect; inactive = no such curve, though single readings can be large or run the other way; also: nearly all actives have a fitted effect of over 50% in size
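Fission yeast strain RE007, carrying one chromosomally integrated HIV-1 vpr copy, was seeded at OD 0.01 in PMG+AL medium with 23 nL pinned compound. After 24 h at 30 °C and 99% humidity, viability was read by BacTiter-Glo luminescence.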
FMDV inh: High Throughput Screening for Foot and Mouth Disease Virus Antivirals. FMDV antiviral cell-based qHTS. Potency, µM (series often up to 57.9 µM), actives largely listed as inhibitors. hit rate 1.2% among 410,000. AID 1159524, 2015; calls by dose curve; tested in HEK293T cells; also: read-out not given here; nearly all actives have a fitted effect of over 45% in size
Sm TGR block: qHTS Assay for the Inhibitors of Schistosoma Mansoni Peroxiredoxins. purified TGR, DTNB reduction, TNB absorbance 405 nm. Potency, µM (series often up to 114 µM), usual class: inhibitors. hit rate 3% among 360,000. AID 485364, 2010; also: nearly all actives have a fitted effect of over 60% in size
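TGR 20 nM + NADPH 100 uM (dispensed conc.), cpd preinc 15 min RT; start with NADPH (500 uM addition) then DTNB (15 mM addition). Kinetic TNB absorbance, 405 nm filter. Four-parameter Hill fit across titration.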
Numbers stand for hits; ! = not confirmed by another sample; [ ] = dose if it differs, or a comment. Only some compounds are listed: those with a hit (about 7.7% of all), similar ones and a draw of the others. Unless noted, calls follow the shape of the dose curve; as a rule, active = well fitted curve in the direction sought with a large enough effect; inconclusive = small, poorly fitted or top-dose-only effect, or another doubt; inactive = no such curve, though single readings can be large; an effect the other way counts as inactive or inconclusive.

NC(c1csc(Nc2ncccn2)n1)C1CCCCC1 (centres undefined) was read as HCMV antiviral inactive, TbPYK inhibitor inactive, RE007 growth inh inactive[18.4 µM] and FMDV inh inactive.
Screening CCOc1ccc(NC(=O)CN(C)C(=O)c2cn(-c3ccc(F)cc3)nc2-c2cccc(OC)c2)cc1OCC returned HCMV antiviral inactive, TbPYK inhibitor inactive, RE007 growth inh inactive, FMDV inh inactive and Sm TGR block inactive.
`CCCN(C(=O)CCl)C1=CCCCC1` gave HCMV antiviral -100.4, FBPA Giardia inh inactive, TbPYK inhibitor inactive, RE007 growth inh inactive, FMDV inh inconclusive and Sm TGR block 11.2µM.
For CCOC(=O)c1c(NC(=S)N2CCOCC2)sc2c1CCN(C(=O)OCC)C2 the results were HCMV antiviral -109, FBPA Giardia inh inactive, TbPYK inhibitor inactive, RE007 growth inh inactive, FMDV inh inconclusive and Sm TGR block inactive.
For Cc1cc(Br)ccc1NC(=O)C(Cc1ccccc1)NS(=O)(=O)c1ccc(Br)s1 (centres undefined) the results were HCMV antiviral -103.8, TbPYK inhibitor inactive, FMDV inh inactive and Sm TGR block inactive.
Screening O=C(NCc1ccc(F)cc1)c1ccc(CS(=O)(=O)Cc2ccccc2F)o1 returned HCMV antiviral inactive, FBPA Giardia inh inactive, TbPYK inhibitor inactive, RE007 growth inh inactive, FMDV inh inconclusive and Sm TGR block 40µM.
For CCOc1ccc(CNC(=O)c2cccc(NC(=O)N3CCSc4ncccc43)c2)cc1OC the results were HCMV antiviral inconclusive, TbPYK inhibitor inactive[15.4 µM], FMDV inh 14.1µM and Sm TGR block inactive.
Screening C#CCNC(=O)C1=C[C@H](c2ccc(C(F)(F)F)cc2)C[C@H](OCCCCO)O1 returned HCMV antiviral inactive, FBPA Giardia inh inconclusive, TbPYK inhibitor inactive, RE007 growth inh inactive, FMDV inh inactive and Sm TGR block 13µM.
`COC(=O)c1cc2oc(C)cc2n1CC(=O)Nc1cc(Cl)ccc1OC` gave HCMV antiviral inactive, TbPYK inhibitor inactive, FMDV inh inactive and Sm TGR block inactive.
CCOC(=O)c1cc2c(=O)n3ccccc3nc2n(Cc2ccco2)c1=NC(=O)c1cccc(Br)c1 was read as HCMV antiviral inactive, TbPYK inhibitor inactive, FMDV inh inactive and Sm TGR block 2.24µM.
COc1ccc(CN2C=C3C(=O)C(C)(OC(=O)CCc4ccccc4)C(=O)C=C3C=C2c2ccc(C#N)cc2)cc1 (centres undefined) was read as HCMV antiviral inactive, FBPA Giardia inh inconclusive, TbPYK inhibitor inactive, RE007 growth inh inconclusive, FMDV inh inactive and Sm TGR block inactive.
For C[C@@H]1ON(C)[C@H]2C[C@H]3c4[nH]c5cccc(-c6ccc7c(c6)OCO7)c5c4CCN3C(=O)[C@@H]12 the results were HCMV antiviral inactive.
Screening Cc1cnc(-n2ncc(C(=O)NCCc3cccnc3)c2C)nc1-c1cccs1 returned FMDV inh inactive.
Cc1ccc(C(=O)c2cc(O)c(O)c([N+](=O)[O-])c2)cc1 was read as TbPYK inhibitor inactive.
O=C(OCC(=O)N1CCN(C(=O)c2ccco2)CC1)c1cc(-c2ccc(Cl)c(Cl)c2Cl)nc2ccccc12 was read as HCMV antiviral inactive, FBPA Giardia inh inactive, TbPYK inhibitor inactive, RE007 growth inh inactive, FMDV inh inconclusive and Sm TGR block inactive.
C#CCOCCOCCOCCNc1nc(N2CCN(C(=O)CCCCCCCCCCNC(=O)[C@H](CCCCN)n3cc(C[C@@H](C)CC)nn3)CC2)nc(N2CCN(C(=O)CCCCCCCCCCNC(=O)[C@H](CCCCN)n3cc(C[C@@H](C)CC)nn3)CC2)n1 was read as TbPYK inhibitor inactive, RE007 growth inh inactive and FMDV inh 39.8µM.
`Cc1coc2c1C(=O)C(=O)c1c-2ccc2c1CCCC2(C)C` gave HCMV antiviral inconclusive, FBPA Giardia inh 18µM!, TbPYK inhibitor inactive, RE007 growth inh inactive, FMDV inh inactive and Sm TGR block 10µM.
Screening O=C(/C=C/c1ccco1)NCc1ccco1 returned HCMV antiviral inactive, FBPA Giardia inh inactive, TbPYK inhibitor inactive, RE007 growth inh inactive, FMDV inh inactive and Sm TGR block 4µM.
Screening Cc1ccc(N=c2c([N+](=O)[O-])nn(-c3ccc4c(c3)OCCO4)n2O)cc1F returned HCMV antiviral -85.1, FBPA Giardia inh inactive, TbPYK inhibitor inactive, RE007 growth inh inactive, FMDV inh inconclusive and Sm TGR block inactive.
Cc1ccc(OCC(=O)Nc2cccc(C(=O)OCc3cc(=O)n4c(C)csc4n3)c2)cc1 was read as HCMV antiviral inactive, TbPYK inhibitor inactive, FMDV inh inactive and Sm TGR block inactive.
O=C1CCC[C@H]2[C@@H](Cc3ccccc3)[C@@H](NS(=O)(=O)c3cc(Cl)cc(Cl)c3)CC[C@]23CCCN13 was read as HCMV antiviral inactive.
For Oc1ccc2c3c1O[C@H]1[C@@H](O)C=CC4[C@@H](C2)NCC[C@@]341 (some centres undefined) the results were TbPYK inhibitor inactive.
O=C1C=C2C=C[C@@H]3CC2(O1)[C@H]1CCCCN31 was read as HCMV antiviral -94, TbPYK inhibitor inactive, RE007 growth inh inactive[18.4 µM], FMDV inh inconclusive and Sm TGR block inconclusive.
Screening C=CCn1c(N/N=C/c2ccc(O)cc2)nc2ccccc2c1=O returned HCMV antiviral -65, FBPA Giardia inh inactive, TbPYK inhibitor inactive, RE007 growth inh inactive, FMDV inh inactive and Sm TGR block inactive.
Screening CC(C)(C)NC(=O)CN1CCCN(C(=O)COc2ccc(Cl)c3ccccc23)CC1 returned HCMV antiviral inactive, TbPYK inhibitor inactive, RE007 growth inh inactive, FMDV inh inactive and Sm TGR block inactive.
Screening Cc1cc(C)c2c(CCl)cc(=O)oc2c1 returned HCMV antiviral -95.2, FBPA Giardia inh inactive, TbPYK inhibitor inactive, RE007 growth inh inactive, FMDV inh 28.2µM and Sm TGR block 10µM.
For COc1cc(Cl)c(C)cc1NC(=O)CCn1c(=O)c2cccn2c2cccnc21 the results were HCMV antiviral inactive, TbPYK inhibitor inactive, FMDV inh inactive and Sm TGR block inactive.
Screening Cc1cnc(C)c(-c2cccc3c2OC(CNC(=O)CN2C(=O)c4ccccc4C2=O)C3)n1 (centres undefined) returned FMDV inh inactive.
CC(C)Cc1nc2cc(NS(=O)(=O)N(C)C)cc(C(=O)N3CCSCC3)c2n1C was read as FMDV inh inactive.
